NCF1 inh: blocks human p47phox regulatory protein of NADPH oxidases; 220,000 tested, 0.53% active; inhibition, % at 24.7 µM; P14598; p47phox/p22phox peptide binding, fluorescence polarization, 2 h;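 note: 0% = p47phox with labelled peptide and 100% = labelled peptide alone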
eIF4E-4G inh: blocks eIF4E binding to eIF4G. 220,000 tested, 0.37% active. AID 782. TR-FRET eIF4E-eIF4GI(517-606) binding, 2 h. P63073+Q04637. inhibition, % at 21.7 µM;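 note: 0% = full FRET control wells and 100% = background wells lacking eIF4GI fragment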
Target sequence (P63073 whole entry, looked up, the tested form may be a part): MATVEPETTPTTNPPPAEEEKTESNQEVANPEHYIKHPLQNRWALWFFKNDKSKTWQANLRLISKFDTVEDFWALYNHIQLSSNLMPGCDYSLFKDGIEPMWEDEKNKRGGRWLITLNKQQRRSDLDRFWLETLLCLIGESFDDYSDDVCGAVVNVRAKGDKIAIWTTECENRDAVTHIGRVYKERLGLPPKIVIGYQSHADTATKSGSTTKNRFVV
Target sequence (Q04637 whole entry, looked up, the tested form may be a part): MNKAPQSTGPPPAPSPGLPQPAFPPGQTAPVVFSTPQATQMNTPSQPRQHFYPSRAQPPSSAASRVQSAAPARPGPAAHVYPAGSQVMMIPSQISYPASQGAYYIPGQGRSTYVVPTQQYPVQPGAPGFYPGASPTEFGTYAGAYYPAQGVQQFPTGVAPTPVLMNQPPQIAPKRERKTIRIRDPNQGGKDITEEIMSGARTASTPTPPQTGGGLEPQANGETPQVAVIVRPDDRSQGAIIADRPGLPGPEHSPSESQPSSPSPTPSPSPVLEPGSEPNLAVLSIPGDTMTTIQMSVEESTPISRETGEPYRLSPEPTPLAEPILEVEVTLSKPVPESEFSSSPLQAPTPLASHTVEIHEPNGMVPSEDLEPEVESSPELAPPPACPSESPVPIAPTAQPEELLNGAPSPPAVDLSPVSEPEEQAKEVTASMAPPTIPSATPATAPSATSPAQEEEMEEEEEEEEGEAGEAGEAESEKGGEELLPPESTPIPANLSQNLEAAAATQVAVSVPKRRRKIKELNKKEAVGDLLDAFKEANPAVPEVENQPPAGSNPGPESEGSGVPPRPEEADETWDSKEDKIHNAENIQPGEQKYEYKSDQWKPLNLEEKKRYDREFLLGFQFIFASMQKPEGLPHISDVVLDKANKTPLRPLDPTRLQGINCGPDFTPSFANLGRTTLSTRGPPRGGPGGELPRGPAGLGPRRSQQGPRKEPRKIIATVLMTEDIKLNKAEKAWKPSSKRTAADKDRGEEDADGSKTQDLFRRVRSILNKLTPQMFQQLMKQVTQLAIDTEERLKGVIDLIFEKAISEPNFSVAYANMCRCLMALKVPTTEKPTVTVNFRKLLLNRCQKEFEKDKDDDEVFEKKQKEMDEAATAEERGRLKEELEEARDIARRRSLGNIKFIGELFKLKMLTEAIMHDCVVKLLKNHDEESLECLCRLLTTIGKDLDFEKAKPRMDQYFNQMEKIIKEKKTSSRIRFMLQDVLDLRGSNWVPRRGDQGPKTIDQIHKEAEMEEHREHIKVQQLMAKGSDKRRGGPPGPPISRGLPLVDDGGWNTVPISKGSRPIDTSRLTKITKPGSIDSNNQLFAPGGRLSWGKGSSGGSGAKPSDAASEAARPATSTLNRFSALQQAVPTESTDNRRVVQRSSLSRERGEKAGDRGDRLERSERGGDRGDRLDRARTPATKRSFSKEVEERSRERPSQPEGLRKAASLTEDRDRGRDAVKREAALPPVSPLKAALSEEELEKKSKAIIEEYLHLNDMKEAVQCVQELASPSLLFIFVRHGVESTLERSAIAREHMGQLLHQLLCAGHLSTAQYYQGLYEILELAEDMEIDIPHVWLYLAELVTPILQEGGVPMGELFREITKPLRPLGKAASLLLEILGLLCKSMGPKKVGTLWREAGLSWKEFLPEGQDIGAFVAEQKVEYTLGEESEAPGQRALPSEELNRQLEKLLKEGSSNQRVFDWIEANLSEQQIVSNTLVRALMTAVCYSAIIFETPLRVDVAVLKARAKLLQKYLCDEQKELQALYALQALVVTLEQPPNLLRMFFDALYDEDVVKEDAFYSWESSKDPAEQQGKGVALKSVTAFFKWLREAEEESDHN
14-3-3 Bad inh: disrupts binding of bovine 14-3-3 zeta to phospho-Bad peptide. inhibition, % at 21.7 µM. 220,000 tested, 0.71% active. TR-FRET 14-3-3zeta/Dy647-pBad peptide displacement, 1 h;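 active = inhibition above about 70%, limit read from the data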;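 note: 0% = full 14-3-3 plus peptide FRET controls and 100% = background without 14-3-3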
Mcl1 Bid PPI: Mcl-1/Bid interaction inhibition. Q07820. TR-FRET Mcl-1/Bid-Dy647 peptide binding, 1536-well. inhibition, % at 21.7 µM. 220,000 tested, 0.97% active;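 active = compounds that cut the binding signal by more than half at the single screening dose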;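 note: His-tagged Mcl-1 with europium anti-His antibody binding Bid BH3 peptide; 0% = Mcl-1 plus peptide wells and 100% = peptide-only wells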
Mcl1-Noxa inh: Mcl-1/Noxa interaction inhibition; Q07820; TR-FRET Mcl-1/Noxa peptide binding, 2 h; inhibition, % at 21.7 µM; 220,000 tested, 1.5% active;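 active = compounds that cut the protein-peptide binding signal by more than 50% relative to plate controls in a single-dose test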;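 note: His-tagged Mcl-1 with rhodamine Noxa BH3 peptide and terbium anti-His antibody; 0% = Mcl-1 plus Noxa peptide wells and 100% = peptide-only wells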
Mcl-1 Bim block: inhibitors of Bim-Mcl-1 interaction, human. Q07820. inhibition, % at 10 µM. Bead-based flow cytometry, Bim peptide-Mcl-1 binding. 190,000 tested, 0.1% active; in the data active = inhibition above about 40%;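 note: 0% = no compound tracer wells and 100% = peptide blocker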
* = called active by the depositor; nt = no result shown; [ ] = another dose, or the depositor's remark. In the library only some 3.4% were active in any assay of this set; here they are far more common.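 Rule for the calls, unless noted: active = inhibition above about 30% (limit read from the data); inactive = the rest.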

SMILES	NCF1 inh	eIF4E-4G inh	14-3-3 Bad inh	Mcl1 Bid PPI	Mcl1-Noxa inh	Mcl-1 Bim block
O=C(N/N=C/c1ccc(O)c(O)c1)c1cccc(S(=O)(=O)N2CCCCC2)c1	-5	4	-7	-21	56*	0
Cc1ccnc2nc(C(=O)OCC(=O)Nc3ccccc3C(C)(C)C)nn12	-10	4	-13	-15	10	-5
CSc1cccc(NC(=O)N2CCCC(CNS(=O)(=O)Cc3ccccc3)C2)c1 (stereo not given)	-2	1	-2	-26	-15	-5
O=c1[nH]cc(COCC(F)CCl)c(=O)[nH]1 (stereo not given)	-15	97*	0	-58	21	nt
N#C/C(=C(/O)CN1CCN(c2ccccc2F)CC1)c1nc(-c2ccccc2)cs1	-10	4	-10	-8	11	46*
OCCCNC(=S)Nc1ccc(Br)cc1Cl	-3	10	-4	-12	-9	nt
COc1ccc(C(=O)c2sc3nc(-c4ccccc4)ccc3c2N)cc1OC	30*	2	84*[fluorescence artefact?]	59*	95*	15
S=C(NC1CCCCC1)N1CCn2cccc2C1c1ccncc1 (stereo not given)	-8	-1	-7	-47	10	-4
COc1ccc(CC(=O)OCC(=O)Nc2ccc3c(c2)OCO3)cc1	5	0	7	-24	28	-2
O=C(Cn1cnc2sc(-c3ccccc3)cc2c1=O)NCc1ccco1	-9	0	8	14	62*	-3
CN(C)c1ccc(NC(=O)c2cccc(N3C(=O)C4C5C=CC(C5)C4C3=O)c2)cc1 (stereo not given)	-9	0	-4	-74	80*	-2
CCn1nc(C)c(NC(=O)/C=C/c2ccc(OC)c(COc3ccc(Cl)cc3Br)c2)c1C	71*	15	77*	64*	-3	-1
O=C(N/N=C\c1ccc(Cl)cc1)C1=NOC2COC3(CCN(c4ccc([N+](=O)[O-])cc4)CC3)OCC12 (stereo not given)	-27	-6	-3	-11	32	nt
COc1cccc(CC2(CO)CCN(Cc3ccc4cccc(F)c4n3)CC2)c1	-29	4	90*	-7	18	-11
COc1cc(C(=O)NNC(=S)NC(=O)/C=C/c2ccccc2)cc(OC)c1OC	-17	0	-16	-120	-29	nt
O=[N+]([O-])c1ccc(N/N=C/c2ccc(O)c(O)c2O)c(S(=O)(=O)N2CCOCC2)c1	-15	20	2	-45	104*	12
COc1ccccc1N1CCN(C(=O)c2ccncc2)CC1	1	7	-3	-23	18	0
CCOC(=O)c1ccc(N2NC(=O)/C(=C/c3ccc(OC(=O)c4ccco4)c(OC)c3)C2=O)cc1	-6	-3	2	-43	56*	9
COc1ccc(N(C(C)C(=O)N2CCC(Cc3ccccc3)CC2)S(C)(=O)=O)cc1 (stereo not given)	0	-2	3	-7	7	-1
O=C(O)c1ccccc1NC(=S)NC(=O)c1sc2ccccc2c1Cl	-10	3	-2	0	58*	-9
CCCCCCOC(=O)C(C#N)c1nc2ccccc2nc1N1CCN(C)CC1 (stereo not given)	-14	3	-18	-14	53*	-1
Cn1c(N)c(C(=O)COC(=O)CC2CC3CCC2C3)c(=O)n(C)c1=O (stereo not given)	-7	-1	0	-3	5	0
COc1ccc([C@@]2(O)c3c(ccc(CC=C(C)C)c3O)NC(=O)[C@@H]2OC)cc1	-5	-17	-2	-85	11	nt
Cn1nc(-c2ccccc2)c(CSc2ccccc2)c1Cl	139*	nt	nt	-8	-3	-1
O=C(C1CC1)N1CCC(c2nc(-c3ccc(S(=O)(=O)N4CCCC4)cc3)no2)CC1	0	-12	26	-6	4	0
SMILES	NCF1 inh	eIF4E-4G inh	14-3-3 Bad inh	Mcl1 Bid PPI	Mcl1-Noxa inh	Mcl-1 Bim block
CC(=O)Nc1cccc(OCCCNC(=O)C2CCC2)c1	-14	2	-3	17	3	nt
COc1cc(/C=C/[N+](=O)[O-])ccc1OCc1cccc(C(=O)O)c1	-3	7	63	-3	60*	-1
COc1ccc(Cl)cc1C(=O)C1CCCN(Cc2cnc(N3CCOCC3)s2)C1 (stereo not given)	47*	4	3	-28	-1	0
FC(F)(F)c1cccc(N2CCN(Cc3ccoc3)CC2)c1	1	2	42	54*	12	-1
Nc1ccc(-c2nc3ccc(C(=O)O)cc3s2)cc1	-16	0	10	-37	57*	-12
O=C(O)C(c1ccccc1)C(c1ccccc1)c1ccccc1 (stereo not given)	7	1	-11	-13	-5	0
COc1cc2[nH]c3c(N4CCN(c5ccccn5)CC4)ncnc3c2cc1OC	-83	1	-7	-16	64*	4
CCCCCCCCC[n+]1cccc2c3ccccc3ccc21	19	-3	-6	-24	-1	0
Cc1ccc(C(=O)ONc2ccc(N=O)cc2)cc1	-12	0	-5	-2	19	0
O=C1N=c2ccccc2=C1c1sc(=S)n(NC(=O)c2cccc(O)c2)c1O	-14	3	-25	-18	21	-5
COc1c(C(=O)NNC(=O)c2ccccc2)csc1Br	-20	-4	1	-9	1	nt
N#Cc1cccc(N=Cc2c(O)ccc3ccccc23)c1	-4	20	20	-22	55*	2
CCOCCCNCC(=O)NCC1CCCCC1	1	3	43	14	29	-3
O=C1OCCN1C(=O)[C@H]1[C@H](c2ccc(F)cc2)C(c2ccc(F)cc2)=NN1c1ccc(Br)cc1	-232	8	2	-6	-98	-2
COc1ccccc1-c1noc(-c2ccccc2)n1	-13	87*	4	-20	-15	0
Cc1cccc(OCCCC(=O)Nc2ccc(N(C)C)cc2)c1	-4	25	9	-36	77*	0
O=C(NCCc1ccccc1)c1nc(-c2cccs2)no1	4	2	-3	-18	18	-2
CCN1CCN(c2cc(C)c3cc(NC(=O)c4ccc(OC)c(OC)c4)ccc3n2)CC1	-16	3	4	-21	13	0
C=CCSC1=Nc2sccc2C2=NC(=O)CN12	-38	12	18	22	56*	0
COc1ccc2nc(N3C(=O)/C(=C/c4ccc(Cl)cc4)NC3=S)sc2c1	-67	18	72*[fluorescence artefact?]	88*	87*	-2
COc1ccc(S(=O)(=O)N(C)C)cc1NC(=O)CSc1nncs1	-2	2	-14	-31	19	1
CCOC(=O)c1[nH]ncc1CN1CCCC(C(=O)c2ccc(C(C)(C)C)cc2)C1 (stereo not given)	-3	1	11	1	24	0
Cc1ccc2c(c1C)NC(=O)C21N2CCCC2C(C(=O)c2ccc3ccccc3c2)C12C(=O)Nc1ccccc12 (stereo not given)	-25	0	-1	-38	25	nt
CCNc1ccc(S(N)(=O)=O)cc1[N+](=O)[O-]	-10	-4	23	2	51*	-5

Compound activity as filed in PubChem BioAssay.
